“And” between values parts separate entries of the source, which are not always exact repeats. Identical values can stand only once. This is part of a sample that, as a whole, favours compounds with a hit. Of some 83,000 tested, about 20% had one in any assay.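 Treatment: one concentration, 48 hours, 96-well format. Scoring: percent growth, with anything below 10 considered active.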 A number with no mark means an inactive call. The source made the active and inactive calls.

For the experiment, the system named is NCI-H522 lung. As to the kind of experiment: NCI-60 one-dose screen, 48 h (100 = growth as untreated, 0 = no growth, -100 = all killed). To be noted: 10 µM unless noted.
Consider `CN(C)CCN1C(=O)c2c(c3c4ccccc4n4c3c3c2c2ccccc2n3C2CC(O)C(O)C4(C)O2)C1=O` (centres undefined), for which the growth is -5.02% (active).

With `O/N=C(/c1ccccc1)c1ccc2c3c(cccc13)CC2`, the growth was 88.3% and 89.6%.

In the case of `CCNC(=O)Oc1ccc(/C(=C(/C)Cc2ccc(OC)cc2)c2ccc(OCCN(CC)CC)cc2)cc1`, the growth was 58.1%.

Regarding `Cc1nnc(NS(=O)(=O)c2ccc(N=Nc3ccc(N)nc3N)cc2)s1`, the growth was 96.7%.

In the case of `Cn1cc(C2=C(c3cccc4ccccc34)C(=O)NC2=O)c2cc(Br)ccc21`, the growth is 99.8%.

In the case of `Cc1ccc2nc3ccccc3c(NCc3ccc(Cl)cc3)c2c1`, the growth is 54.2%.

As for `Brc1ccc(/C=C(/C2=NCCN2)n2ccc3ccccc32)cc1`, the growth is 62.7%.

Regarding `Cn1cc2c(=O)nc3c(-c4nc5ccccc5[nH]4)n[nH]n3c2n1`, the growth is -44.5% (active).

Turning to `Cc1ccc2[nH]c(=S)[nH]c(=O)c2c1`, the growth was 94.7%.

`N#CC1=C(N)Oc2c(sc3c(Br)cccc23)C1c1ccccn1` (centres undefined): the growth is -14.1% (active).

Turning to `Cc1nc2sc(C(=O)Nc3cccc4ncccc34)c(N)c2cc1C(C)O` (centres undefined), the growth was 34.7%.

As for `COc1ccc2c(O)c(/C=C3\N=Nc4nc(C)ccc43)oc2c1CC1CCNCC1`, the growth was 43.4%.

For `Clc1ccc(Nc2nc(Nc3ccc(Cl)cc3)nc(Nc3ccc(-c4cc(-c5cccc(Cl)c5)on4)cc3)n2)cc1`, the growth was 88.5%.

For `O=C(/C=C/c1ccc(Cl)s1)c1ccc(Cl)s1`, the growth was 70.1% and 87.1%.

Source of the values: PubChem BioAssay (NCI).
